Measurements reported in the supplement of paper PMC7411640.
Counter-ions that a name gives are not always drawn.

Test system: MDA-MB-468
Experiment: phospho-S6 immunofluorescence (DAPI-normalised), per-plate z-score; higher = higher phospho-S6 signal (less pathway suppression)
Settings: 24 h
Description: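 GPCR-targeted compound library (MedChemExpress HY-L006) tested on MDA-MB-468 PTEN-null TNBC cells in 384-well plates at 0.1, 1 or 10 uM, combined with vehicle, GDC0941 450 nM or lapatinib 1 uM, for 24 h. Phospho-S6 (S240/244) immunofluorescence normalised to DAPI and expressed as a per-plate z-score; values are the mean of biological triplicates.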

SMILES	phospho-S6 immunofluorescence (z-score) (co-treatment: GDC0941 450 nM)	phospho-S6 immunofluorescence (z-score) (co-treatment: lapatinib 1 uM)	phospho-S6 immunofluorescence (z-score) (co-treatment: vehicle)
NCCCC[C@H](NC(=O)[C@@H]1CCCN1C(=O)[C@@H]1CSSC[C@H](NC(=O)CNC(=O)CNC(=O)CN)C(=O)N[C@@H](Cc2ccc(O)cc2)C(=O)N[C@@H](Cc2ccccc2)C(=O)N[C@@H](CCC(N)=O)C(=O)N[C@@H](CC(N)=O)C(=O)N1)C(=O)NCC(N)=O [Terlipressin] (compound 10 µM)	0.05	0.98	0.08
O=C(N[C@H]1CCN(C(=O)c2cc(C(F)(F)F)cc(C(F)(F)F)c2)[C@H](Cc2ccc(Cl)cc2)C1)c1ccnc2ccccc12 (compound 10 µM)	-1.97	-1.9	-1.44
CNC[C@H](O)c1ccc(O)c(O)c1 [L-Epinephrine (Bitartrate)] (compound 10 µM)	0.93	2.5	-0.23
C/C(=N\NC(=O)C(NC(=O)c1ccccc1)c1n[nH]c(=O)c2ccccc12)c1cccc(Br)c1 (stereo unspecified) (compound 10 µM)	0.96	0.13	0.95
CC(C)[C@H](N=C(NS(=O)(=O)c1ccc(Cl)cc1)N1C[C@H](c2ccccc2)C(c2ccc(Cl)cc2)=N1)C(N)=O (compound 10 µM)	-2.11	-0.39	0.1
O=C(O)CC1CCC2(CC1)CCN(c1cc(OC(F)(F)F)ccc1Cl)CC2 (compound 10 µM)	0.09	0.11	0.22
O=C(Nc1cccc2c(=O)cc(-c3nnn[nH]3)oc12)c1ccc(OCCCCc2ccccc2)cc1 [Pranlukast] (compound 10 µM)	0.87	0.55	-0.36
CN1CCC(=C2c3ccccc3CCc3sccc32)CC1 [Pizotifen] (compound 10 µM)	0.35	-1.87	-0.19
CC(NCCc1ccc(O)cc1)C(O)c1ccc(O)cc1 (stereo unspecified) [Ritodrine (hydrochloride)] (compound 10 µM)	-0.01	1.26	0.06
C[C@H](Cc1cc2c(c(C(N)=O)c1)N(CCCO)CC2)NCCOc1ccccc1OCC(F)(F)F [Silodosin] (compound 10 µM)	-0.57	-0.02	0.57
Cc1cncc(CN2CCC(=C3c4ccc(Cl)cc4CCc4cccnc43)CC2)c1 [Rupatadine (Fumarate)] (compound 10 µM)	-1.47	-2.09	-1.45
COc1ccccc1N1CCN(CC(O)COc2cccc3ccccc23)CC1 (stereo unspecified) [Naftopidil] (compound 10 µM)	-0.13	-0.63	0.64
NCCc1ccc(O)c(O)c1 [Dopamine (hydrochloride)] (compound 10 µM)	0.84	0.53	0.15
C[C@H]1C[C@H]2[C@@H]3CCC4=CC(=O)C=C[C@]4(C)[C@@]3(F)[C@@H](O)C[C@]2(C)[C@@]1(O)C(=O)CO [Betamethasone] (compound 10 µM)	-1.59	1.5	-0.96
CN(C)CCC(c1ccccc1)c1ccccn1 (stereo unspecified) [Pheniramine (Maleate)] (compound 10 µM)	0.09	0.78	-0.37
CN1CCN(c2cc(-c3ccccc3)nc(N)n2)CC1 (compound 10 µM)	0.39	0.06	1.14
O=C(NCCCN1CCC2(CC1)OCc1ccccc12)[C@H]1CCCN1Cc1ccccc1 (compound 10 µM)	-1.61	-1.57	-0.4
C[C@@H]1C[C@H]2[C@@H]3CCC4=CC(=O)C=C[C@]4(C)[C@@]3(Cl)[C@@H](O)C[C@]2(C)[C@@]1(OC(=O)c1ccco1)C(=O)CCl [Mometasone furoate] (compound 10 µM)	-0.46	0.3	-1.92
CC[C@@H](Nc1c(Nc2cccc(C(=O)N(C)C)c2O)c(=O)c1=O)c1ccc(C)o1 (compound 10 µM)	0.29	-0.41	2.26
CC(CCc1ccccc1)NCC(O)c1ccc(O)c(C(N)=O)c1 (stereo unspecified) [Labetalol (hydrochloride)] (compound 10 µM)	0.84	-0.16	0.83
C[C@@H](OC[C@@]1(c2ccccc2)CC[C@]2(CCC(=O)N2)CN1)c1cc(C(F)(F)F)cc(C(F)(F)F)c1 [Rolapitant] (compound 10 µM)	-4.35	-3.8	-0.65
CC(C)COc1ccc(CNC(=O)N(Cc2ccc(F)cc2)C2CCN(C)CC2)cc1 [Pimavanserin tartrate] (compound 10 µM)	-3.99	-6.18	-5.03
Cc1noc(-c2ccc(-c3ccc(CC(=O)O)cc3)cc2)c1NC(=O)O[C@H](C)c1ccccc1 [AM095 (free acid)] (compound 10 µM)	1.08	0.37	0.82
C=CCN1CCc2c(cc(O)c(O)c2Cl)C(c2ccccc2)C1 (stereo unspecified) (compound 10 µM)	-0.13	1.66	1.76

SMILES	phospho-S6 immunofluorescence (z-score) (co-treatment: GDC0941 450 nM)	phospho-S6 immunofluorescence (z-score) (co-treatment: lapatinib 1 uM)	phospho-S6 immunofluorescence (z-score) (co-treatment: vehicle)
NC(=O)[C@@H]1CCCC[C@@H]1C(=O)Nc1ccc(Cl)c(Cl)c1 (compound 10 µM)	0.33	-0.14	0.47
CC(COc1ccccc1)N(CCCl)Cc1ccccc1 (stereo unspecified) [Phenoxybenzamine (hydrochloride)] (compound 10 µM)	0.33	-0.04	0.39
NCCCCN(Cc1nc2ccccc2[nH]1)[C@H]1CCCc2cccnc21 [AMD-070 (hydrochloride)] (compound 10 µM)	-4.2	-3.44	-3.01
CCC(=O)OCC(=O)[C@@]1(OC(=O)CC)[C@@H](C)C[C@H]2[C@@H]3CCC4=CC(=O)C=C[C@]4(C)[C@@]3(F)[C@@H](O)C[C@@]21C [Betamethasone dipropionate] (compound 10 µM)	-0.51	-0.45	0.82
COc1ccccc1N1CCN(CCCCN2C(=O)c3ccccc3C2=O)CC1 [NAN-190 (hydrobromide)] (compound 10 µM)	0.76	-0.29	0.19
CCOc1nc2cccc(C(=O)OC(C)OC(=O)OC3CCCCC3)c2n1Cc1ccc(-c2ccccc2-c2nn[nH]n2)cc1 (stereo unspecified) [Candesartan (Cilexetil)] (compound 10 µM)	-1.58	0.17	-1.08
CN(C)CCCN1c2ccccc2CCc2ccc(Cl)cc21 [Clomipramine (hydrochloride)] (compound 10 µM)	-1.98	-3.26	-1.14
Clc1ccc2c(c1)N=C(N1CCNCC1)c1ccccc1N2 [N-Desmethylclozapine] (compound 10 µM)	-0.56	-3.16	-0.88
CN1CCN(CCc2ccc(Cl)c(Cl)c2)CC1 [BD1063 (dhydrochloride)] (compound 10 µM)	0.51	-1.56	-0.49
C[N+]1(C)CCC(=C(c2ccccc2)c2ccccc2)CC1 [Diphenmanil (methylsulfate)] (compound 10 µM)	0.46	0.06	0.8
CC(C)C[C@H](NC(=O)[C@@H](COC(C)(C)C)NC(=O)[C@H](Cc1ccc(O)cc1)NC(=O)[C@H](CO)NC(=O)[C@H](Cc1c[nH]c2ccccc12)NC(=O)[C@H](Cc1cnc[nH]1)NC(=O)[C@@H]1CCC(=O)N1)C(=O)N[C@@H](CCCNC(=N)N)C(=O)N1CCC[C@H]1C(=O)NNC(N)=O [Goserelin (acetate)] (compound 10 µM)	-1.26	0.37	0.21
COc1cc(/C=C/C(=O)O)ccc1O [Ferulic acid (sodium)] (compound 10 µM)	0.56	0.36	0.33
COCCOc1ccc(N2CCN(CCn3ncc4c3nc(N)n3nc(-c5ccco5)nc43)CC2)cc1 [Preladenant] (compound 10 µM)	-0.66	0.79	0.97
O=C(C[S+]([O-])Cc1ccco1)NC/C=C\COc1cc(CN2CCCCC2)ccn1 (stereo unspecified) [Lafutidine] (compound 10 µM)	-0.67	0.02	-0.32
CC1OC2(CS1)CN1CCC2CC1 (stereo unspecified) [Cevimeline (hydrochloride hemihydrate)] (compound 10 µM)	0.65	-0.04	0.89
OC(CCCN1CCCCC1)(c1ccccc1)c1ccccc1 [Diphenidol (hydrochloride)] (compound 10 µM)	0.19	1.09	0.38
O=c1ccn([C@@H]2O[C@H](COP(=O)(O)OP(=O)(O)OP(=O)(O)OP(=O)(O)OC[C@H]3O[C@@H](n4ccc(=O)[nH]c4=O)[C@H](O)[C@@H]3O)[C@@H](O)[C@H]2O)c(=O)[nH]1 [Diquafosol (tetrasodium)] (compound 10 µM)	0.01	0.71	-0.38
Cc1ccc(-c2n[nH]c3c2C(c2cccc(O)c2)N(c2ccc(C(=O)O)cc2)C3=O)cc1 (stereo unspecified) (compound 10 µM)	0	0.5	-0.12
COc1ccc2c(c1)c(CC(=O)N1CCOCC1)c(C)n2C(=O)c1ccc(Cl)cc1 (compound 10 µM)	-3.35	-6.12	-6.12
Cn1c(=O)c2c(ncn2CC(=O)O)n(C)c1=O [Acefylline] (compound 10 µM)	0.4	0.37	-0.98
CCNC(=O)[C@@H]1CCCN1C(=O)[C@H](CCCN=C(N)N)NC(=O)[C@H](CC(C)C)NC(=O)[C@@H](C)NC(=O)[C@H](Cc1ccc(O)cc1)NC(=O)[C@H](CO)NC(=O)[C@H](Cc1c[nH]c2ccccc12)NC(=O)[C@H](Cc1cnc[nH]1)NC(=O)[C@@H]1CCC(=O)N1 [Alarelin (Acetate)] (compound 10 µM)	0.86	-0.01	1
CN1CCc2c(c3ccccc3n2Cc2ccccc2)C1 [Mebhydrolin (napadisylate)] (compound 10 µM)	-0.29	-1.06	0.64
Nc1nc2c(cnn2CCc2ccccc2)c2nc(-c3ccco3)nn12 (compound 10 µM)	-0.2	1.51	3.1
